Assay results published in the supplement of paper PMC12494721.
Counter-ions that a name gives are not always drawn.

Assays:
Settings in all cases: incubation time: 27 h, anaerobic, 37 °C;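 for the amine columns active = adjusted P below 0.05 in both replicates with a change the same way and a mean fold change under 0.8 or over 1.25; inactive = the rest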
[1] = test system: Clostridium sporogenes DSM 1664; test: growth (OD595) fold change vs plate DMSO controls (fold change (ratio)); higher = more growth
How it was run: (§1)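 Absorbance at 595 nm was read after shaking the anaerobic mGAM cultures, which had grown in 96-well plates for 27 h at 37 °C. After blank subtraction and background correction against 20 µM compound solutions in water, a calibration factor of 5 gave OD values. Growth is the fold change against the median of the plate's DMSO controls. Values are the mean of 2 biological replicates, with fold changes above 1.5 set to NA.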

Escherichia coli IAI1 [2] = test: as above
How it was run: as §1

[3] = test system: Klebsiella aerogenes DSM 30053; test: as above
How it was run: as §1

[4] = test system: Ruminococcus gnavus DSM 108212; test: as above
How it was run: as §1

[5] = test system: Klebsiella aerogenes DSM 30053; test: fold change of Histamine concentration vs plate DMSO controls (fold change (ratio)); higher = more amine produced, active = hit call of the paper (significant change in both replicates, either direction)
How it was run: (§2)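 Amine values are fold changes relative to DMSO-only wells on the same plate. They derive from 27 h, 37 °C anaerobic mGAM cultures of four gut bacterial strains in 80 µL wells, dosed at 20 µM final, or 50 µM final for sweeteners. Extraction of the whole culture, LC–triple-quadrupole MS in dynamic MRM mode, external calibration curves and within-batch drift correction were used, with 2 biological replicates averaged.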

[6] = test system: Clostridium sporogenes DSM 1664; test: fold change of Tryptamine concentration vs plate DMSO controls (fold change (ratio)); higher = more amine produced, active = hit call of the paper (significant change in both replicates, either direction)
How it was run: as §2

[7] = test system: Ruminococcus gnavus DSM 108212; test: as above
How it was run: as §2

Escherichia coli IAI1 [8] = test: fold change of Putrescine concentration vs plate DMSO controls (fold change (ratio)); higher = more amine produced, active = hit call of the paper (significant change in both replicates, either direction)
How it was run: as §2

[9] = test system: Klebsiella aerogenes DSM 30053; test: as above
How it was run: as §2

Escherichia coli IAI1 [10] = test: fold change of Cadaverine concentration vs plate DMSO controls (fold change (ratio)); higher = more amine produced, active = hit call of the paper (significant change in both replicates, either direction)
How it was run: as §2

[11] = test system: Klebsiella aerogenes DSM 30053; test: as above
How it was run: as §2

[12] = test system: Ruminococcus gnavus DSM 108212; test: fold change of 2-Phenylethylamine concentration vs plate DMSO controls (fold change (ratio)); higher = more amine produced, active = hit call of the paper (significant change in both replicates, either direction)
How it was run: as §2

Row | SMILES | growth [1] | growth (Escherichia coli IAI1 [2]) | growth [3] | growth [4] | fold change of Histamine concentration [5] | fold change of Tryptamine concentration [6] | fold change of Tryptamine concentration [7] | fold change of Putrescine concentration (Escherichia coli IAI1 [8]) | fold change of Putrescine concentration [9] | fold change of Cadaverine concentration (Escherichia coli IAI1 [10]) | fold change of Cadaverine concentration [11] | fold change of 2-Phenylethylamine concentration [12]
1 | CCOC(=O)/C=C(C)/C=C/C=C(C)/C=C/c1c(C)cc(OC)c(C)c1C [Etretinate] (20 µM) | 1.04 | 0.971 | 0.965 | 0.927 | 1.09 (inactive) | 1.02 (inactive) | 1.03 (inactive) | 0.998 (inactive) | 1.02 (inactive) | 1 (inactive) | 0.983 (inactive) | 1.04 (inactive)
2 | N=C(N)NCc1cccc(I)c1 [Iobenguane sulfate] (20 µM) | 0.944 | 0.983 | 0.971 | 0.721 | 0.89 (inactive) | 1 (inactive) | 1.08 (inactive) | 0.949 (inactive) | 0.914 (inactive) | 1.04 (inactive) | 1.1 (inactive) | 1.09 (inactive)
3 | CC(COc1ccccc1)N(CCCl)Cc1ccccc1 (stereo not drawn) [Phenoxybenzamine hydrochloride] (20 µM) | 0.887 | 1.03 | 1.01 | 1.02 | 1.02 (inactive) | 1 (inactive) | 1.01 (inactive) | 1.02 (inactive) | 1.02 (inactive) | 0.963 (inactive) | 0.985 (inactive) | 1.05 (inactive)
4 | OCCN(CCO)c1nc(N2CCCCC2)c2nc(N(CCO)CCO)nc(N3CCCCC3)c2n1 [Dipyridamole] (20 µM) | 0.986 | 1.03 | 0.521 | 0.969 | 0.47 (inactive) | 0.971 (inactive) | 1 (inactive) | 1.03 (inactive) | 0.51 (inactive) | 1 (inactive) | 0.5 (inactive) | 0.994 (inactive)
5 | O=C(O)COCCN1CCN(C(c2ccccc2)c2ccc(Cl)cc2)CC1 (stereo not drawn) [Cetirizine dihydrochloride] (20 µM) | 1.02 | 1.07 | 1.04 | 0.959 | 0.94 (inactive) | 1.03 (inactive) | 1.01 (inactive) | 1.06 (inactive) | 0.997 (inactive) | 0.957 (inactive) | 1 (inactive) | 1.03 (inactive)
6 | NS(=O)(=O)c1cc(C(=O)O)cc(N2CCCC2)c1Oc1ccccc1 [Piretanide] (20 µM) | 1.09 | 0.987 | 0.997 | 0.955 | 1.01 (inactive) | 1.11 (inactive) | 1.1 (inactive) | 0.974 (inactive) | 1.04 (inactive) | 1.06 (inactive) | 1.08 (inactive) | 1.23 (inactive)
7 | Cc1cc(C)nc(NS(=O)(=O)c2ccc(N)cc2)n1 [Sulfamethazine sodium salt] (20 µM) | 1.01 | 0.957 | 0.984 | 0.999 | 1.06 (inactive) | 1.06 (inactive) | 1.04 (inactive) | 0.93 (inactive) | 1.03 (inactive) | 0.986 (inactive) | 0.995 (inactive) | 1.07 (inactive)
8 | O=C1Cc2cc(CCN3CCN(c4nsc5ccccc45)CC3)c(Cl)cc2N1 [Ziprasidone  hydrochloride monohydrate] (20 µM) | 1.09 | 1.06 | 1.03 | 1.23 | 1.23 (inactive) | 0.998 (inactive) | 0.712 (active) | 1.12 (inactive) | 1.1 (inactive) | 1.08 (inactive) | 1.06 (inactive) | 0.771 (active)
9 | CCCCc1ccc2[nH]c(NC(=O)OC)nc2c1 [Parbendazole] (20 µM) | 1.04 | 1.04 | 1.02 | 1.25 | 1.11 (inactive) | 0.953 (inactive) | 0.998 (inactive) | 0.98 (inactive) | 1.07 (inactive) | 0.981 (inactive) | 1.03 (inactive) | 1.02 (inactive)
10 | CC(=O)NCCCS(=O)(=O)O [Acamprosate calcium] (20 µM) | 1.08 | 0.999 | 0.963 | 0.795 | 1.02 (inactive) | 1.02 (inactive) | 0.996 (inactive) | 0.995 (inactive) | 1.02 (inactive) | 0.983 (inactive) | 1 (inactive) | 0.996 (inactive)
11 | C=CCN1CCCC1CNC(=O)c1cc2nn[nH]c2cc1OC (stereo not drawn) [Alizapride hydrochloride] (20 µM) | 1.09 | 1.01 | 1.05 | 1.09 | 1 (inactive) | 0.964 (inactive) | 1.02 (inactive) | 0.994 (inactive) | 0.988 (inactive) | 0.998 (inactive) | 0.99 (inactive) | 1 (inactive)
12 | CC(=O)N(CC(O)CN(C(C)=O)c1c(I)c(C(=O)NCC(O)CO)c(I)c(C(=O)NCC(O)CO)c1I)c1c(I)c(C(=O)NCC(O)CO)c(I)c(C(=O)NCC(O)CO)c1I (stereo not drawn) [Iodixanol] (20 µM) | 0.85 | 0.989 | 1.03 | 1.01 | 0.962 (inactive) | 1.02 (inactive) | 0.886 (inactive) | 1.04 (inactive) | 1 (inactive) | 0.988 (inactive) | 0.991 (inactive) | 0.815 (inactive)
13 | CNC[C@H](O)[C@@H](O)[C@H](O)[C@H](O)CO [Meglumine] (20 µM) | 0.956 | 1.07 | 1.05 | 0.994 | 0.883 (inactive) | 1.04 (inactive) | 1.02 (inactive) | 1.25 (inactive) | 0.979 (inactive) | 0.99 (inactive) | 1.06 (inactive) | 0.998 (inactive)
14 | Cc1cccc(Nc2ccncc2S(=O)(=O)NC(=O)NC(C)C)c1 [Torsemide] (20 µM) | 1.09 | 1.07 | 1 | 1.03 | 1.03 (inactive) | 1.05 (inactive) | 1.12 (inactive) | 1.06 (inactive) | 0.998 (inactive) | 0.976 (inactive) | 0.986 (inactive) | 1.24 (inactive)
15 | CCN(CC)CCCC(C)Nc1c2ccc(Cl)cc2nc2ccc(OC)cc12 (stereo not drawn) [Quinacrine dihydrochloride hydrate] (20 µM) | 1.09 | 1.03 | 0.892 | 1.36 | 1.03 (inactive) | 1.1 (inactive) | 1.07 (inactive) | 1.03 (inactive) | 0.928 (inactive) | 0.982 (inactive) | 0.996 (inactive) | 1.08 (inactive)
16 | COc1cc(C(=O)NC2CCCNC2)cc(OC)c1OC (stereo not drawn) [Troxipide] (20 µM) | 0.822 | 1.02 | 0.99 | 0.845 | 0.989 (inactive) | 1.03 (inactive) | 1.06 (inactive) | 0.965 (inactive) | 0.983 (inactive) | 0.978 (inactive) | 0.996 (inactive) | 1.02 (inactive)
17 | CCc1oc2ccccc2c1C(=O)c1ccc(O)cc1 [Benzarone] (20 µM) | 1 | 1.1 | 1.09 | 1.11 | 0.967 (inactive) | 0.933 (inactive) | 0.934 (inactive) | 1.06 (inactive) | 1 (inactive) | 1.01 (inactive) | 1.02 (inactive) | 0.956 (inactive)
18 | OCC1(O)OC[C@@H](O)[C@@H](O)[C@H]1O (stereo partly drawn) [Psicose] (50 µM) | 1.08 | 1.01 | 1.03 | 1.03 | 1.03 (inactive) | 0.991 (inactive) | 0.992 (inactive) | 1.04 (inactive) | 1.04 (inactive) | 0.967 (inactive) | 1.01 (inactive) | 0.942 (inactive)
19 | CC(C(=O)O)c1cccc(Oc2ccccc2)c1 (stereo not drawn) [Fenoprofen calcium salt dihydrate] (20 µM) | 0.882 | 0.997 | 1.04 | 1.21 | 0.981 (inactive) | 0.945 (inactive) | 0.951 (inactive) | 0.976 (inactive) | 0.983 (inactive) | 1.03 (inactive) | 1 (inactive) | 0.937 (inactive)
20 | Oc1ccc2ccccc2c1N=Nc1ccccc1 [Sudan I (1-phenylazo-2-hydroxynaphthalene)] (20 µM) | 0.978 | 1.06 | 1.08 | 1.12 | 0.924 (inactive) | 0.919 (inactive) | 1.04 (inactive) | 0.952 (inactive) | 0.893 (inactive) | 0.915 (inactive) | 1.08 (inactive) | 1.07 (inactive)
21 | Cn1cnc2c1c(=O)[nH]c(=O)n2C [Theobromine] (20 µM) | 1.19 | 1 | 1.04 | 1.11 | 0.986 (inactive) | 1.11 (inactive) | 1.05 (inactive) | 0.998 (inactive) | 0.991 (inactive) | 0.982 (inactive) | 1 (inactive) | 1.04 (inactive)
22 | Oc1c(Br)cc(Br)c2cccnc12 [Broxyquinoline] (20 µM) | 0.98 | 0.92 | 0.951 | 0.643 | 1.09 (inactive) | 0.919 (inactive) | 0.562 (active) | 1.03 (inactive) | 1.02 (inactive) | 1.2 (inactive) | 0.968 (inactive) | 0.6 (inactive)
23 | Cc1cc(N)c2ccccc2[n+]1CCCCCCCCCC[n+]1c(C)cc(N)c2ccccc21 [Dequalinium dichloride] (20 µM) | 0.993 | 0.99 | 1.11 | 0.565 | 0.873 (inactive) | 0.951 (inactive) | 0.896 (inactive) | 0.933 (inactive) | 1 (inactive) | 0.968 (inactive) | 1.01 (inactive) | 0.921 (inactive)
24 | COc1cc2nc(N(C)CCCNC(=O)C3CCCO3)nc(N)c2cc1OC (stereo not drawn) [Alfuzosin hydrochloride] (20 µM) | 0.976 | 1.01 | 1.01 | 1.31 | 0.953 (inactive) | 1 (inactive) | 1.04 (inactive) | 0.976 (inactive) | 0.99 (inactive) | 1.01 (inactive) | 1.04 (inactive) | 1.04 (inactive)
